# This is part of a sample that, as a whole, favours compounds with a hit. Of some 83,000 tested, about 20% had one in any assay.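 96-well plates, one dose, 48 hours. Percent growth reported; active if below 10.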 Activity calls are given as the source filed them.
# Tested on: SW-620 colon
# Experiment: NCI-60 one-dose screen, 48 h (100 = growth as untreated, 0 = no growth, -100 = all killed)
# Details: 10 µM unless noted
row,SMILES,growth
1,NS(=O)(=O)c1ccc(N2N=C(c3cccs3)CC2c2ccccc2O)cc1 (stereo not drawn),19.3% (inactive)
2,N#Cc1ccc(NC(=O)Nc2nc3ccc(OC(F)(F)F)cc3s2)cc1,13.6% (inactive)
3,O=C(O)Cn1ccc2ccccc21,99.1% (inactive)
4,SCc1ccc(CS)cc1,102% (inactive)
5,Oc1ccc(-c2cnc(-c3ccccc3)[nH]2)c(O)c1,109% (inactive)
6,Fc1cc(-c2nnc3sc(-c4ccc(Cl)cc4)nn23)c(Cl)cc1Cl,96.5% (inactive)
7,CCCOC(=O)C1c2cc3c(cc2CC(C)C1C(=O)OCCC)OCO3 (stereo not drawn),101% (inactive)
8,[Ag].[Ag].[NH-]S(=O)(=O)c1ccc(N=Nc2cc(N=Nc3ccc(S([NH-])(=O)=O)cc3)c3c(NC(=O)C(Cl)Cl)cccc3c2OC(=O)C(Cl)Cl)cc1.[c-]1nccs1.[c-]1nccs1,58.7% (inactive)
9,CCc1ccc(Nc2cc(C)c3ccc(O)cc3n2)cc1,78.5% (inactive)
10,Fc1ccc(-c2nnc(N3CCOCC3)c3ccccc23)cc1,100% (inactive)
11,COc1ccc2nc(C)cc(Nc3ccccc3O)c2c1,82% (inactive)
12,COc1cc2c(cc1C)NC(=O)/C2=C\c1c[nH]c2ccccc12,101% (inactive)
13,Clc1ccc2c(c1)-n1cccc1C(c1ccc3ccccc3c1)=NC2,88% (inactive)
14,O=C(C(=O)c1cccnc1)c1cccnc1,103% (inactive)
15,NC(=O)Nc1ccc2ncnc(Nc3cccc(O)c3)c2c1,99.1% (inactive)
16,O=C(Nc1ccc(Oc2ccc(Nc3nc4ccccc4s3)cc2)cc1)Nc1ccc(Cl)c(C(F)(F)F)c1,8.67% (active)

row,SMILES,growth
1,CC(C)(C)CC(C)(C)NCc1cc(C(C)(C)C)cc(CNC(C)(C)CC(C)(C)C)c1O,75.3% (inactive)
2,CCOC(C)(c1ccc(Cl)cc1)C1CCNCC1 (stereo not drawn),79% (inactive)
3,CCCc1n(Cc2ccc3ccccc3n2)cc[n+]1Cc1ccc2ccccc2c1,15% (inactive)
4,C=CCn1c(SCC(=O)Nc2ccc(C(=O)/C=C/c3ccc(Cl)cc3)cc2)nnc1-c1ccc(Cl)cc1,97.9% (inactive)
5,C=C1NC(=O)C(C(C)CC)NC(=O)C2CSCC(NC(=O)CCC(=O)O)C(=O)NC(Cc3ccccc3)C(=O)NC(C)C(=O)NC(CC(C)CC)C(=O)NC(C(=O)NC(Cc3ccccc3)C(=O)N3CCCC3C(=O)N2)C(C)OC(=O)C(CO)NC(=O)C(C(O)COC)N(C)C(=O)C(C(C)C)NC(=O)C(CC(C)CC)NC1=O (stereo not drawn),21.2% [6 µM] (inactive)
6,OC(c1cc2cc(Cl)ccc2c2cc(C(F)(F)F)ccc12)C1CCCCN1 (stereo not drawn),-78.3% (active)
7,CCOC(=O)NNc1cccc(Cl)c1,102% (inactive)
8,Cc1nc2ccc(Nc3nc(N4CCOCC4)nc(N4CCN(C)CC4)n3)cc2n1Cc1ccccc1,96.9% (inactive)
9,CCCc1cc2c(cc1CN(Cc1cc3c(cc1CCC)OCO3)C(=N)OCC)OCO2,81% (inactive)
10,OC(c1cc2c(Cl)cc(Cl)cc2c2cc(C(F)(F)F)ccc12)C1CCCCN1 (stereo not drawn),-74.4% (active)
11,COc1ccc(-n2nc(C(=O)NCC(=O)Nc3nc4cc(OC)ccc4s3)c3ccccc3c2=O)cc1,47.6% (inactive)
12,CCCCn1c(-c2ccc(F)cc2)nc2cc(OC)c(OC)cc2c1=O,98.3% (inactive)
13,CCC1CCc2nc3sc(C(=O)Nc4cccc(F)c4)c(N)c3cc2C1 (stereo not drawn),40.6% (inactive)
14,Cc1ccc(Nc2nc(NCCO)c3ccccc3n2)cc1C,13.5% (inactive)
15,COc1ccc2c(c1)CCCC21C(=O)Nc2ccccc21 (stereo not drawn),107% (inactive)

# Tested on: MCF7 breast
# Experiment: as above
# Details: 10 µM unless noted
row,SMILES,growth
1,NS(=O)(=O)c1ccc(N2N=C(c3cccs3)CC2c2ccccc2O)cc1 (stereo not drawn),4.97% (active)
2,N#Cc1ccc(NC(=O)Nc2nc3ccc(OC(F)(F)F)cc3s2)cc1,6.26% (active)
3,CC(=O)Nc1nonc1-c1nc2ccccc2n1Cc1ccc(C(C)(C)C)cc1,58.9% (inactive)
4,Cc1nn(-c2ccc(Cl)cc2)c(=O)n1CCN1CCOCC1,73.4% (inactive)
5,O=C(O)Cn1ccc2ccccc21,96.4% (inactive)
6,Oc1ccc(-c2cnc(-c3ccccc3)[nH]2)c(O)c1,83.3% (inactive)
7,Fc1cc(-c2nnc3sc(-c4ccc(Cl)cc4)nn23)c(Cl)cc1Cl,86.7% (inactive)
8,CCCOC(=O)C1c2cc3c(cc2CC(C)C1C(=O)OCCC)OCO3 (stereo not drawn),100% (inactive)
9,[Ag].[Ag].[NH-]S(=O)(=O)c1ccc(N=Nc2cc(N=Nc3ccc(S([NH-])(=O)=O)cc3)c3c(NC(=O)C(Cl)Cl)cccc3c2OC(=O)C(Cl)Cl)cc1.[c-]1nccs1.[c-]1nccs1,50.8% (inactive)
10,CN(C)c1ccc(/C=C(\C#N)c2nc3ccccc3n2C)cc1,17.9% (inactive)
11,CCc1ccc(Nc2cc(C)c3ccc(O)cc3n2)cc1,63.9% (inactive)
12,Fc1ccc(-c2nnc(N3CCOCC3)c3ccccc23)cc1,155% (inactive)
13,N[C@@H](CO)C(=O)O,104% (inactive)
14,COc1ccc2nc(C)cc(Nc3ccccc3O)c2c1,67.7% (inactive)
15,COc1cc2c(cc1C)NC(=O)/C2=C\c1c[nH]c2ccccc12,59.2% (inactive)
16,Clc1ccc2c(c1)-n1cccc1C(c1ccc3ccccc3c1)=NC2,84.4% (inactive)
17,O=C(C(=O)c1cccnc1)c1cccnc1,97.5% (inactive)
18,NC(=O)Nc1ccc2ncnc(Nc3cccc(O)c3)c2c1,97.3% (inactive)
19,COc1ccc(C2C3CCc4ccccc4C3=NN2C(=O)c2cc(OC)c(OC)c(OC)c2)cc1O (stereo not drawn),95.8% (inactive)

row,SMILES,growth
1,O=C(Nc1ccc(Oc2ccc(Nc3nc4ccccc4s3)cc2)cc1)Nc1ccc(Cl)c(C(F)(F)F)c1,4.73% (active)
2,CC(C)(C)CC(C)(C)NCc1cc(C(C)(C)C)cc(CNC(C)(C)CC(C)(C)C)c1O,31.6% (inactive)
3,CCOC(C)(c1ccc(Cl)cc1)C1CCNCC1 (stereo not drawn),94.8% (inactive)
4,CCCc1n(Cc2ccc3ccccc3n2)cc[n+]1Cc1ccc2ccccc2c1,2.91% (active)
5,C=CCn1c(SCC(=O)Nc2ccc(C(=O)/C=C/c3ccc(Cl)cc3)cc2)nnc1-c1ccc(Cl)cc1,43.2% (inactive)
6,C=C1NC(=O)C(C(C)CC)NC(=O)C2CSCC(NC(=O)CCC(=O)O)C(=O)NC(Cc3ccccc3)C(=O)NC(C)C(=O)NC(CC(C)CC)C(=O)NC(C(=O)NC(Cc3ccccc3)C(=O)N3CCCC3C(=O)N2)C(C)OC(=O)C(CO)NC(=O)C(C(O)COC)N(C)C(=O)C(C(C)C)NC(=O)C(CC(C)CC)NC1=O (stereo not drawn),16.9% [6 µM] (inactive)
7,OC(c1cc2cc(Cl)ccc2c2cc(C(F)(F)F)ccc12)C1CCCCN1 (stereo not drawn),-86.3% (active)
8,CCOC(=O)NNc1cccc(Cl)c1,105% (inactive)
9,Cc1nc2ccc(Nc3nc(N4CCOCC4)nc(N4CCN(C)CC4)n3)cc2n1Cc1ccccc1,82.6% (inactive)
10,F,30.7% [6.87 mM] (inactive)
11,CCCc1cc2c(cc1CN(Cc1cc3c(cc1CCC)OCO3)C(=N)OCC)OCO2,86.5% (inactive)
12,OC(c1cc2c(Cl)cc(Cl)cc2c2cc(C(F)(F)F)ccc12)C1CCCCN1 (stereo not drawn),-75.7% (active)
13,COc1ccc(-n2nc(C(=O)NCC(=O)Nc3nc4cc(OC)ccc4s3)c3ccccc3c2=O)cc1,-6.52% (active)
14,CCCCn1c(-c2ccc(F)cc2)nc2cc(OC)c(OC)cc2c1=O,88.2% (inactive)
15,COc1ccc(-c2cn(-c3cccc(C(=O)/C=C/c4ccc(O)c(OC)c4)c3)c(=O)[nH]2)cc1,15.2% (inactive)
16,CCC1CCc2nc3sc(C(=O)Nc4cccc(F)c4)c(N)c3cc2C1 (stereo not drawn),12.6% (inactive)
17,Cc1ccc(Nc2nc(NCCO)c3ccccc3n2)cc1C,24.4% (inactive)
18,COc1ccc2c(c1)CCCC21C(=O)Nc2ccccc21 (stereo not drawn),95.7% (inactive)

# — PubChem BioAssay (NCI)
